Bioassay records: PubChem BioAssay, National Center for Advancing Translational Sciences (NCATS)
KB-V1 cytotox: qHTS assay for MDR1-selective chemotherapeutics: Primary screen using the drug-selected MDR subline cells KB-V1; Potency, µM (top dose mostly 46.1 µM), hits mostly cytotoxic; 400,000 tested, 3.4% active; KB-V1 MDR cells viability, CellTiter-Glo, 72 h; note: % is set by controls: 0 for no effect and ±100 for the full control effect; nearly all actives have a fitted effect of over 60% in size
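Cells of the MDR subline KB-V1 are plated, dosed with compound at multiple concentrations, and incubated 72 h at 37 degrees C; CellTiter-Glo is then added and luminescence read after 10 min.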
HT1080NT lethal: qHTS for induction of synthetic lethality in tumor cells producing 2HG: qHTS for the HT-1080-NT fibrosarcoma cell line; HT-1080-NT fibrosarcoma viability, CellTiter-Glo ATP luminescence, 48 h; 360,000 tested, 1.6% active; Potency, µM (titrated, usually from 46.1 µM), without a hit: top-dose activity, negative = less viability, usual class: cytotoxic;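 note: NT is the 2HG producing partner of a matched IDH1 knockdown line; 0% = DMSO-treated cells and -100% = media-only wells without cells; nearly all actives have a fitted effect of over 55% in size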
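HT-1080-NT; 750 cells/well; 5% FBS RPMI; 48 h compound, 37 degrees C; CellTiter-Glo luminescence; curve fitting and curve-class assignment.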
KB-3-1 cytotox: qHTS assay for MDR1-selective chemotherapeutics: Primary screen using the parental adenocarcinoma cell KB-3-1 | KB-3-1 viability, CellTiter-Glo ATP luminescence, 72 h | Potency, µM (doses to about 46.1 µM), most hits filed as cytotoxic | 400,000 tested, 1.4% active; note: % is set by controls: 0 for no effect and ±100 for the full control effect; nearly all actives have a fitted effect of over 60% in size
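72 h, 37 °C compound treatment of KB-3-1 parental cells; CellTiter-Glo added, 10 min, luminescence read. Data corrected against DMSO-only plates and normalized before curve fitting.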
ATXN viability: Viability Counterscreen for Primary qHTS for Inhibitors of ATXN expression | Potency, µM (series often up to 56.7 µM), usual class: cytotoxic | S2 cells (HEK-293 line with an ATXN2-luciferase reporter) viability, CellTiter-Fluor protease fluorescence, 24 h | 400,000 tested, 0.49% active; note: nearly all actives have a fitted effect of over 40% in size
HT1080 IDH1KD tx: qHTS for induction of synthetic lethality in tumor cells producing 2HG: qHTS for the HT-1080-IDH1KD cell line; Potency, µM (top dose mostly 46.1 µM), for inactives: at the highest dose activity, negative = toxicity, most hits filed as cytotoxic; 360,000 tested, 2% active; HT-1080 IDH1 knockdown viability, ATP luminescence, 48 h;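 note: 0% = DMSO wells and -100% = cell-free medium wells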
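Viability of IDH1-knockdown HT-1080 fibrosarcoma cells was assessed by CellTiter-Glo after 48 h at 37 °C with titrated compound; concentration-effect curves were classified by fit quality and response size.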
ATXN2 expr inh: Primary qHTS for Inhibitors of ATXN expression | 360,000 tested, 0.72% active | Potency, µM (titrated, usually from 57 µM), for inactives: at the highest dose activity change, negative = inhibition, hits mostly inhibitors | AID 1745845, 2022 | HEK-293 ATXN2-luciferase reporter, luminescence, 24 h; note: % is set by controls: 0 for no effect and ±100 for the full control effect; nearly all actives have a fitted effect of over 55% in size
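ATXN2-luciferase reporter cells (luciferase flanked by upstream and downstream ATXN2 gene portions) were treated 24 h at 37 °C with compounds at up to 57 uM. SteadyGlo luminescence gave expression; GF-AFC fluorescence gave viability.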
* hit, by the source's call; i = inactive; ? = inconclusive; . = not tested or not shown; ! = not active in a repeat. In the library only some 6.2% were active in any assay of this set; here they are far more common. Calls come from the whole dose curve; as a rule, active = well fitted curve in the direction sought with a large enough effect; inconclusive = small, poorly fitted or top-dose-only effect, or another doubt; inactive = no such curve, though single readings can be large; an effect the other way counts as inactive or inconclusive. Potency is the fitted concentration of half-maximal effect.

SMILES	KB-V1 cytotox	HT1080NT lethal	KB-3-1 cytotox	ATXN viability	HT1080 IDH1KD tx	ATXN2 expr inh
Cc1[nH]nc(-c2ccc(OCc3cnn(-c4ccccc4)c3)c(C)c2O)c1Oc1ccccc1	i	21µM*	21µM*	?	16µM*	-35%
O=[N+]([O-])c1ccc(/C=N/Nc2nc(N3CCCC3)nc(N3CCCC3)n2)o1	21µM*	?	i	?	?	-11%
Cn1nc(C(C)(C)C)cc1NC(=O)Nc1cc(Cl)cc(Cl)c1	i	16µM*	i	i	?	-37%
Cc1c(C(=O)N2CCC(Cc3ccccc3)CC2)sc2ncnc(NCc3ccccn3)c12	.	.	.	i	.	.
COCCN1CCN(C(=O)c2cnn(-c3nccc(-c4ccccc4F)n3)c2-c2ccco2)CC1	.	.	.	i	.	.
C=CCn1c(SCc2ccc(C#N)cc2)nnc1-c1ccccc1	9.2µM*	-10%	i	i	5%	-2%
CC1(C(=O)Nc2ccccc2)CCN1C(=O)CCc1ccc(Cl)cc1Cl (centres undefined)	i	-3%	i	i	0%	-7%
CCOc1ccc2nc(NCCCNS(=O)(=O)c3ccc(F)cc3)c(C#N)cc2c1	i	-2%	18µM*	.	-12%	-4%
CC(C)Cc1nc2oc3c(Cl)ncnc3c2c2c1CCCC2	i	8%	i	?	22%	32µM*
O=C(O)c1ccc(N2C(=O)/C(=C/C=C/c3ccccc3)SC2=S)cc1	i	-3%	i	i	7%	3%
CCOCC(=O)Nc1c(C(=O)OCC)oc2ccccc12	i	4%	i	i	-9%	-2%
COc1ccccc1NC(=O)CN1CCN(Cc2ccccc2)CC1	10µM*	9%	i	i	1%	-10%
CCOCCc1nn2c(=O)cc(COC(=O)C(CC)c3ccccc3)nc2s1 (centres undefined)	i	.	i	i	.	1%
CCn1c(=O)c2ccccc2n2c(SCC(=O)N3CCc4ccccc4C3)nnc12	i	2%	i	i	11%	19%
COc1ccc(N2CCN(C(=O)c3ccc4c(c3)N(Cc3ccc(F)cc3)C(=O)c3ccccc3S4=O)CC2)cc1 (centres undefined)	i	.	i	i	.	-3%
CCOC(=O)c1c(C)[nH]c(C(=O)COC(=O)c2ccc(O)cc2)c1C	?	-18%	i	i	-3%	-3%
Cc1ccc(NC(=O)CN2C(=O)COc3ccc(S(=O)(=O)Nc4ccccc4)cc32)c(C)c1	i	.	i	?	.	10%
Cc1cccc(NC(=O)CSc2nc3ccccc3nc2N2CC(C)OC(C)C2)c1 (centres undefined)	i	5%	?	?	-19%	-11%
COc1ccc(C(C(=O)NC2CCCCC2)N(Cc2ccco2)C(=O)c2snc(C(N)=O)c2N)cc1 (centres undefined)	16µM*	-3%	?	i	-1%	-36%
CCn1ccc2cc(S(=O)(=O)N3CCCN(C(=O)Nc4ccccc4C(F)(F)F)CC3)ccc21	?	.	i	i	.	9%
COc1cccc(OCCNc2cc(N3CCOCC3)ccc2[N+](=O)[O-])c1	9.2µM*	-26%	i	i	-25%	47%
COc1ccc(CC(N)c2csc(Nc3cc(Oc4ccccc4)ncn3)n2)cc1 (centres undefined)	i	-23%	i	?	?	?
Nc1nc(N)c2cc(CNc3ccc(Cl)c(Cl)c3)ccc2n1	16µM*	1.8µM*	?	.	3.3µM*	.
Cc1sc2nc(CSc3ccccc3)nc(N3CCC(C(N)=O)CC3)c2c1C	?	0%	i	?	7%	.
CCOc1ccc(C(=O)NC(=S)Nc2cccc(NC(=O)c3ccco3)c2)cc1[N+](=O)[O-]	?	-13%	18µM*	i	-2%	-27%
SMILES	KB-V1 cytotox	HT1080NT lethal	KB-3-1 cytotox	ATXN viability	HT1080 IDH1KD tx	ATXN2 expr inh
Fc1cccc(Nc2c3c(nc4ccccc24)CCC3)c1	?	-6%	?	?	-9%	?
COc1ccccc1Cn1c(/C=C/c2ccccc2)nc2ccccc21	5.2µM*	-17%	16µM*	i	-21%	1%
CC(C)CCNc1nc2c(-c3ccccc3)nnn2c2ccccc12	?	.	i	i	.	10%
Cc1ccc(NC(=O)c2nnn(CC(=O)Nc3ccc4c(c3)OCO4)c2N)cc1C	i	1%	i	i	-4%	.
CC(=O)NCCNC(=O)C1(C)Cc2c(-c3ccc(C(N)=O)cc3)ccnc2O1 (centres undefined)	i	15%	i	i	3%	10%
COCCOC(=O)c1sc2nc[nH]c(=O)c2c1C	i	?	i	i	5%	-12%
Cc1csc(NC(=O)CSc2nnc3c4ccccc4nc(C(C)(C)C)n23)n1	?	5µM*	?	?	6.3µM*	?
CC(C)c1nc(C(=O)N2CCOc3ccc(CN4CCN(c5ccccn5)CC4)cc3C2)cs1	.	.	.	i	.	.
COCCN(C(=O)COC(=O)c1cccs1)c1c(N)n(Cc2ccccc2)c(=O)[nH]c1=O	i	1%	i	i	9%	-13%
COc1ccc(-n2nnnc2SCC(=O)Nc2nc3c(s2)CCCC3)cc1	i	-21%	i	?	18µM*	-36%
O=C(O)c1ccccc1C(=O)c1ccc(N2CCCC2)c([N+](=O)[O-])c1	i	0%	i	i	0%	5%
COc1ccc(NC(=O)c2c(Cl)n(C)c3ccccc23)cc1	5.8µM*	18µM*	2.9µM*	?	?	23%
C[C@H](CO)N1C[C@H](C)[C@@H](CN(C)CC2CC2)Oc2c(NC(=O)Cc3ccccc3)cccc2C1=O	?	26µM*	6.5µM*	?	?	-15%
Cc1cc(NC(=O)CSc2nc3sc4c(c3c(=O)n2C)CCCC4)no1	i	1%	i	i	-3%	?
CC1(C)CC(NC(=O)c2ccc(Cl)c(S(=O)(=O)N(Cc3ccccc3)c3ccccc3)c2)CC(C)(C)N1	i	-23%	?	.	-24%	?
Cc1nn(-c2ccccc2)c2c1/C(=N/O)CC(C)(C)C2	16µM*	-4%	i	i	-3%	3%
Cc1nc(N)nc(N)c1-c1ccc([N+](=O)[O-])cc1	i	-2%	i	i	10µM*	1%
CC(C)(C)NCC(O)COc1ccccc1C(=O)CCc1ccccc1 (centres undefined)	i	16µM*	i	?	?	?
N#Cc1ccc(Nc2nc(-c3ccc(O)cc3O)cs2)cc1C(F)(F)F	?	?	?	22µM*	?	25µM*
O=C(Cn1cc(S(=O)(=O)c2ccccc2)c(=O)c2cc3c(cc21)OCO3)Nc1ccccc1	i	.	i	i	.	7%
